Whole data set: some 59,000 sequences, median the read-out near -0.00055, cut for the lowest 2% near -2. The entries come from a sample that favours the lowest values as a whole.

The assay is described as follows: Identification of proteins required for the processing of the EWS-FLI1 nascent transcript.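 Also: robust z of luciferase light less the median z of siRNAs with the same seed.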 Particulars: TC32 Ewing sarcoma NR0B1-luc vs CMV-luc (EWS-FLI1 target promoter against control promoter), 48 h; screened at 20 nM (by protocol). In a few lines:
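Parallel TC32-NR0B1-luc and TC32-CMV-luc reverse transfections with 20 nM siRNA in RPMI-1640/10% FBS, luciferase measured 48 h later. Seed-adjusted z-scores from normalized, z-score-MAD transformed data; AllStars negative and siGL4 controls on each plate.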
In the case of UUGGUGCACAGCCUGGUAC against TSPAN32, the seed-corrected z-score is -0.435. With UGACUGUUGCUCCACUUCC against SH2D3A the figure was -0.425. With AUAUUUCAAGGCAAGCUUC against DNAJC5 the figure was 0.415; with UCAGGUGCAAUCUGACUCU against PPP1R1C, -2.4. As for UUUAGUUCCAGUGCCUUAG against CCDC151, the seed-corrected z-score was 0.491. With UAGGGAACUCGUAUCUAGC against RNF213 the figure was 0.191; with UCUGGAUCAAAGGGUGUUG against TMEM134, -4.42; with UAUCUUCACUGAAUUGACC against ARL8B, 0.269. With UAUUGAAGCAACUAGGAUG against KIAA0754 the figure was -0.869; with UGACUAUGAUGUUGAAUCC against OR8A1, -1.35; with UGAGUUUCGAGAGCACAGU against MID1IP1, -3.02. The same measure for UAUUUAGCAAUGCAGAACU against RPP25L: 0.342; for UUCUUGAAAAGGCAACAGU against POC1A: 0.91; for ACCGUUUAAACUGAGACCC against FILIP1: 1.11.

Sequence CAAGUGGAUCGAGCUUGCG against RPL29P12 came in with a seed-corrected z-score of 0.225. Consider UUCGAUAGUAACAAAGUUC against PCDH9, for which the seed-corrected z-score is -2.03. For UGAUUAACCAGUACUGAUG against C5orf42, the seed-corrected z-score was 0.83. As for UUCGAUUCAUGAAAUCUCC against GTF3C1, the seed-corrected z-score is 0.399. With UCAGGAACACCGAGUACUC against S100A5 the figure was -0.776; with AAAGGAGUCAGAUUCAUGC against GPATCH2L, 0.347. The same measure for ACAGUACAUAGUAGGGUGG against PRR34: -2.82. The same measure for UACUCUUAAAGUGAUGUUA against PPP1R1C: 0.297; for UGUAUUUUAUGUCUCUCCC against PLAC8L1: -0.115; for UACAUCUAAUUCACAGUUC against F9: 0.676. As for AUUGUAAUCGCGAAUAUCC against MESDC2, the seed-corrected z-score turned out to be 0.809. With UGGUUGUUAAAGGUCAUGG against HIPK2 the figure was -2.07. Sequence AAAACUUCACCUUAUACUC against SDF4 gave a seed-corrected z-score of -0.483. With UUGAACUCAGCGAUCAUCU against TNNC2 the figure was -0.279; with UUUUCAUCUGGUAAAAGGG against FAM13C, -1.06; with UUAUCUCCAGCUAUGCUGU against LOC440292, 1.49. The same measure for UUAUUGGUUGUGACUUUCC against TSLP: 0.686; for UAACUUGUUUGUUUACAAC against RPL21P62: -3.04. AGAAUUCUGAGGGCGGAGC against UCN2 yielded a seed-corrected z-score of -0.561. AAAGGCGUAGAGGAGCUGG against TRIB3: the seed-corrected z-score is -3.4.

Consider UAUUCUACCUCGUACCUCC against TBC1D22B, for which the seed-corrected z-score was -0.239. Regarding AUAGGUAUCAGGCACCCAG against GABRB2, the seed-corrected z-score was 1.35. For the sequence UUCUUGACUGCUGGUAUAG against C3orf30, the seed-corrected z-score was -0.465.

UGAUGAGCGAGAAGGUACC against DLL4 showed a seed-corrected z-score of 1.41. The same measure for UUUGCGAAACUCCAAGUCC against LMNB1: -0.159; for UGAGUUACAGGGACCGAAG against LINC00944: -0.148. Turning to AUAGGAGUAAGAAUUUUUG against NUDT10, the seed-corrected z-score was -0.635. With UUUUGUUGUGAGCUGAUGC against SF3B4 the figure was -3; with UUCAUGUGAACUUACAGUU against UQCRHL, 0.0588. The same measure for UCAUGUACGGCCUCUUCCC against CCDC8: 0.173. Take AACGGAACCUGUGAGAUCC against LARS2: the seed-corrected z-score was -0.262. UUCAUAGCCUCUUCAAUGG against SPAG7 yielded a seed-corrected z-score of -1.44. AUAUGCUUCACAGUUCUAG against MMP1 returned a seed-corrected z-score of -2.83.

With UUCCGAGAUAUGGAGGUAC against KIAA0368, the seed-corrected z-score worked out at 0.95.

In the case of UGAUGGUAGAGUUCCAGUG against MYBL2, the seed-corrected z-score was -0.637. AAAUAUCCCAUAAUCAGUG against LYZ: the seed-corrected z-score is -0.541. The same measure for UACCGGGAUACAUGCAUGC against KIAA1551: -2.73; for ACAUCACAAAGUAUUAAUC against LOC643855: 0.14; for AUAGUAAAUAAACACUGCC against RHBDL2: -2.55. Turning to UAGGAACCAGAAAUAAUCC against ATP8A2, the seed-corrected z-score is -0.455. UCUGCGGUUACUCUCCAUC against TLX1: the seed-corrected z-score was -0.0327. AAUUCCAAAACCAAUGUGC against MS4A12 came in with a seed-corrected z-score of 0.147. With AAUAUGUCGUUGUAAGUGC against ZNF644 the figure was -0.209. As to UAAGCGUAUCUGGAAUUAC against UGCG, the seed-corrected z-score is 0.00222. Consider UCAUCUUCUUCCGUUGCCG against PPP1R1A, for which the seed-corrected z-score is 0.273. UUCUUUCACGCUUAGUUUC against LOC729978: the seed-corrected z-score was determined as 0.995.

The sequence UCUCCGUCCACAUUUGUUG against NTRK1 yielded a seed-corrected z-score of 0.0167. The same measure for UCAUGUGGCAUUUCUGGGA against LOC642852: -2.43; for UCUGAUUCCGCUUCUGAGC against SIGLEC10: 0.63. Turning to ACUGUAUAGAUUGUGAACC against KDM3B, the seed-corrected z-score was found to be 1.03. The sequence UUAGGUAAUACACUAUUUG against THAP2 had a seed-corrected z-score of 0.091. Regarding AACAGGCUCAGGGAUAUUG against MORN2, the seed-corrected z-score is -1.84. The sequence UUGGAAUCAGUCAUGCUCA against SFTPD yielded a seed-corrected z-score of 0.0218. Sequence UAAGGGUCCUUCCAUGGCC against PVRIG displayed a seed-corrected z-score of 0.201. With UAUGAUACACUGGUAGGGU against ZNF684 the figure was -2.38. In turn, UGUUUUGCCGUCGAGGUGC against LOC642620 gave a seed-corrected z-score of 0.782. In turn, UAUGCUGUCGGAUGAGUCC against ATF1 gave a seed-corrected z-score of 0.345. With UUGAAGUUUGGAUAUUACC against GABPB2 the figure was -0.668; with UCACCUUCCGCUUCGACUU against FAM181B, 2.19.

Regarding UUACAUCCAAUUGUAAAGG against C5orf22, the seed-corrected z-score is -2.74. The same measure for UUUAUCGAAAGCAAAAUUG against MTPAP: 0.577; for AAACUUCACUGUUACUUGG against LYSMD1: -0.262.

Sequence UACGUAAGAAAUAGGAACG against OR6C76 yielded a seed-corrected z-score of -2.11.

In turn, UUCCUUGGAGCUGGGAUCU against PSORS1C1 registered a seed-corrected z-score of -1.32.

In the case of UCAAAUUCGUCCUGGGUCC against UGT1A5, the seed-corrected z-score came out at -1.44.

The sequence UGUGGUUCCAAGGCACGUC against CCER2 displayed a seed-corrected z-score of -2.12. With UUCAGUUCUAGAGGUCUGC against TMEM53 the figure was -0.0791; with UACUGGUCAAUCGCUGUUC against CEP192, -0.996. The same measure for UUUCGAGAAAUAAUACACC against RPA1: -0.401. The same measure for UAUCUAAUUGAUGACAUGC against ETAA1: 0.0808; for UUUGGAGCUACCACCCGAC against MRPL27: 0.314.

These data come from PubChem BioAssay AID1159506 (National Center for Advancing Translational Sciences (NCATS), 2015).
